Measurements as given in PubChem BioAssay (NCATS).
Results filed as inconclusive are left out. The source made the active and inactive calls. The call rests on the fitted dose curve; in most records, active means well fitted inhibition curve with a large enough effect; inconclusive means small, poorly fitted or top-dose-only effect; inactive means no such curve, though single readings can be large or run the other way.

target: Cytochrome P450 2D6 (Homo sapiens) (UniProt P10635); experiment: qHTS Assay for Inhibitors and Substrates of Cytochrome P450 2D6 (AID 891); details: recombinant CYP2D6, luciferin-ME EGE luminescence; series mostly up to 11.4 µM; activity change, negative = inhibition: at the top concentration; further: nearly all actives have a fitted effect of over 60% in size
Protocol: NIH Molecular Libraries Screening Centers Network [MLSCN]
NIH Chemical Genomics Center [NCGC]
The P450 gene superfamily is involved in the metabolism and clearance of xenobiotics. This assay used human CYP2D6 to measure the demethylation of ethylene glycol ester of luciferin 6' methyl ether (Luciferin-ME EGE; […]) to luciferin. The luciferin is then measured by luminescence after the addition of a luciferase detection reagent. Luciferin-ME EGE concentration in the assay was equal to its Km for CYP2D6. Inhibitors and some substrates limit the production of luciferin, and decrease measured luminescence.
NCGC Assay Protocol Summary:
Two uL of enzyme and substrate mix (final concentrations: 5nM CYP2D6, 30uM Luciferin-ME EGE, 100mM KPO4) were dispensed into a white, solid bottom 1536-well microtiter plate. 23nL of compound was transferred by a pin tool. The plate was incubated at room temperature for 10 min. Two uL of an NADPH regeneration solution (Promega supplied reagent) was dispensed and the reaction was allowed to continue for 60 min at room temperature. Then the reaction was stopped by reconstituted luciferin detection buffer. After another 20 min of incubation the plate was read on the ViewLux (Perkin Elmer) at 60 sec exposure and 2x2 binning. This protocol was carried out with Promega-Glo reagents and further information can be found at http://www.promega.com/tbs/tb325/tb325.pdf. Data were normalized to the to AC100 inhibition (1.43 uM quinidine).
Keywords: P450, CYP2D6, Luciferase, MLSMR, MLSCN, NIH Roadmap, qHTS, NCGC
On the % scale 0 is the no-effect control and ±100 the full control effect; potency means the concentration at half of the fitted maximal effect.

Chain of Cytochrome P450 2D6 (Homo sapiens) (P10635 whole entry, looked up): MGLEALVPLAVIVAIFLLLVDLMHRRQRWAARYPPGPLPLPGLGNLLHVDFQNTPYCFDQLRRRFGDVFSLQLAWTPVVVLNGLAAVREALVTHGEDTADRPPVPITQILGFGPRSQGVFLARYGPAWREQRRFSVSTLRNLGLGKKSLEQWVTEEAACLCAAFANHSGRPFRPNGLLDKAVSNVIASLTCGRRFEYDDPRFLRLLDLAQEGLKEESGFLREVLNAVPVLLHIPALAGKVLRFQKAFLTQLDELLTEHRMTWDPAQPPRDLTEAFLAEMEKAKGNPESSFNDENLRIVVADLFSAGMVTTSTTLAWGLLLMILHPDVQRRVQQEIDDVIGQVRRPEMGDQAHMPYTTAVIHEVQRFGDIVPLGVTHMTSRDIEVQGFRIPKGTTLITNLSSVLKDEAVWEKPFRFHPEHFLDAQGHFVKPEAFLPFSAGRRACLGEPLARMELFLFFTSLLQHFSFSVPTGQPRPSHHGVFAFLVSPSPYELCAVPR

Row | Compound | activity change, negative = inhibition | Potency
1 | CC(=O)OCC(=O)[C@@]1(O)CC[C@@H]2[C@@H]3CCC4=CC(=O)CC[C@@]4(C)[C@H]3C(=O)C[C@]21C | 1.78% [at 57.1 µM] (inactive) | 
2 | CCC[C@@H]1O[C@@H]2C[C@@H]3[C@@H]4CCC5=CC(=O)C=C[C@@]5(C)[C@H]4[C@H](O)C[C@@]3(C)[C@@]2(C(=O)CO)O1 | -7.08% [at 57.1 µM] (inactive) | 
3 | CC1=CC(C)(C)Nc2ccc(CSc3ccccc3)cc21 |  | 631 nM (active)
4 | O=S1(=O)[C@H]([C@H]2CC3c4ccccc4C2c2ccccc23)[C@@H](N2CCCCC2)[C@@H]1c1ccccc1 |  | 3160 nM (active)
5 | CC(C)c1cc(C(F)(F)F)nc(NNc2nc(C(C)C)cc(C(F)(F)F)n2)n1 |  | 126 nM (active)
6 | O=c1[nH]c(=O)n([C@H]2C[C@H](O)[C@H](CO)O2)cc1Br | -4.07% [at 57.1 µM] (inactive) | 
7 | CCCC[S@@](=N)(=O)CC[C@@H](N)C(=O)O | 31.5% [at 57.1 µM] (inactive) | 
8 | O=C(O)CCC(=O)c1ccc2ccc3cccc4ccc1c2c34 | 41% (inactive) | 
9 | NS(=O)(=O)c1cc2c(cc1Cl)=NC(CCC(=O)O)=NS=2(=O)O | 22.4% (inactive) | 
10 | C[N@@+]1(Cc2ccc(Cl)c(Cl)c2)CCC[C@@H]1c1ccc[n+](Cc2ccc(Cl)c(Cl)c2)c1 |  | 3160 nM (active)
11 | N#CNC(N)=Nc1ccc(Cl)cc1 | 2.45% (inactive) | 
12 | O=C(O)NCc1ccccc1 (tested in a mixture with another compound) |  | 3980 nM (active)
13 | CN1CCc2ccccc2[C@@H]1Cc1ccccc1NC(=O)c1sc2ccccc2c1Cl |  | 79.4 nM (active)
14 | Cn1c(=O)c2[nH]c(SCc3ccccn3)nc2n(C)c1=S | 22.1% (inactive) | 
15 | Oc1ccc(Cc2nccc3cc(O)c(O)cc23)cc1O |  | 1260 nM (active)
16 | O=C(O)CC(CC(=O)O)n1cccc1 | -1.51% (inactive) | 
17 | Nc1nc(N)nc(CCCCc2nc(N)nc(N)n2)n1 | -2.12% (inactive) | 
18 | O=c1c2ccccc2sc2c(CO)ccc(NCCN3CCCCC3)c12 |  | 1260 nM (active)
19 | Oc1ccc([C@@H]2CNCCc3c2cc(O)c(O)c3Cl)cc1 |  | 3160 nM (active)
20 | Cc1sc2ccccc2[n+]1CCC(=O)O | 24.4% (inactive) | 

Row | Compound | activity change, negative = inhibition | Potency
21 | O=C(O)NCC1CCCCC1 (tested in a mixture with another compound) |  | 3980 nM (active)
22 | Cc1c(Cl)c(S(N)(=O)=O)cc(S(N)(=O)=O)c1NC(=O)c1ccc(Cl)cc1 | 23.8% (inactive) | 
23 | NC(N)=NCCSSCCN=C(N)N | -16% [at 57.1 µM] (inactive) | 
24 | Clc1ccc(CN2CCCN(Cc3ccc(Cl)cc3)C2c2cc3ccccc3c3ccccc23)cc1 |  | 199 nM (active)
25 | COc1ccc(-c2cc([C@H](O)[C@@H]3CCCCN3)c3ccccc3n2)cc1 |  | 3160 nM (active)
26 | O=C(O)C1(C(=O)O)CCN(S(=O)(=O)c2ccccc2)CC1 | 14.7% (inactive) | 
27 | CCc1cccc2c3c([nH]c12)[C@](CC)(CC(=O)O)OCC3 | 7.03% [at 57.1 µM] (inactive) | 
28 | CN(C)CCCN1c2ccc(O)cc2Sc2ccc(Cl)cc21 |  | 126 nM (active)
29 | Cc1ccc2nc(N/N=C\c3cccc(C)n3)cc(C)c2c1 |  | 3160 nM (active)
30 | CC1(C)[C@@H]2CC[C@@](C)(C2)[C@H]1OC(=O)c1ccccc1C(=O)O | 24.4% (inactive) | 
31 | CN1CCc2cc(Cl)c(O)cc2[C@H](c2ccccc2)C1 |  | 631 nM (active)
32 | N/C(CC/C(N)=N/O)=N\O | 28.7% (inactive) | 
33 | Oc1c(Br)cc(CN(Cc2cc(Br)c(O)c(Br)c2)C2CCCCC2)cc1Br |  | 2510 nM (active)
34 | CN=C(N)/N=C(\N)Nc1cc2ccccc2c2ccccc12 |  | 1580 nM (active)
35 | O=C(O)CCCc1ccc2ccc3ccccc3c2c1 | 22.6% (inactive) | 
36 | c1ccc2sc(SCCSc3nc4ccccc4s3)nc2c1 | 29.9% (inactive) | 
37 | C[C@]12CC[C@H]3c4ccc(O)cc4CC[C@@H]3[C@H]1C/C(=N/O)[C@H]2O | 28.1% (inactive) | 
38 | CN1C[C@@H](O)[C@@H](O)[C@@H](O)[C@@H]1CO | 3.02% [at 57.1 µM] (inactive) | 
39 | CC1(C)N=C(N)N=C(N)N1c1cccc(OCc2cccc(N)c2)c1 |  | 2510 nM (active)
40 | c1ccc(C[n+]2cccc(-c3cc4ccccc4[nH]3)c2)cc1 |  | 1260 nM (active)
